# hcDAF12 agonist = activates DAF-12 receptor from parasite H. contortus. HEK293 hcDAF-12 lit1-tk-luc reporter, luminescence; 0% DMSO, 100% Δ7-dafachronic acid. actives 1.4% (n = 370,000). AID 652067. activation, % at 6.8 µM;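 active means activation above the mean of all tested compounds plus 3 SD, cut at about 5.5% in these data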;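 further: 100% = response to 3 µM Δ7-dafachronic acid high control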
# hgDAF-12 ag = hgDAF-12 agonism, primary luciferase screen; HEK293 GAL4-hgDAF12 UAS-luciferase reporter, agonist luminescence; normalized to butyrate control; activation, % at 6.8 µM; actives 1.8% (n = 370,000); AID 687014;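 active means activation above a cutoff set at the mean of all screened compounds plus 3 SD, cut at about 10% in these data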;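 further: 0% = DMSO wells and 100% = sodium butyrate wells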
# DAX1 inh-1 = blocks DAX1 repression of SF-1 activated StAR promoter; HEK293T StAR-luciferase reporter, SF-1/DAX-1 repression relief; inhibition, % at 6.8 µM; actives 1.1% (n = 370,000);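 active means inhibition above the mean over all tested compounds plus 3 SD, cut at about 3.6% in these data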;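 further: 0% = DAX-1 cells with DMSO and 100% = cells lacking DAX-1 with DMSO; higher inhibition means more luminescence from relief of DAX-1 repression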
# ssDAF-12 act = activates DAF-12 receptor from parasite S. stercoralis | HEK293 ssDAF-12/GRIP1 lit1-tk-luc reporter, luminescence; % of 3 µM dafachronic acid response | activation, % at 6.8 µM | actives 1% (n = 370,000);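 active means activation above the mean over all tested compounds plus 3 SD, cut at about 0.9% in these data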;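 further: 0% = DMSO-only wells and 100% = 3 µM delta7-dafachronic acid wells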
# DAX1 inh-2 = NR0B1 (DAX1) inhibition; P51843; HEK293 Gal4-DAX1 luciferase reporter, luminescence; inhibition, % at 6.75 µM; actives 0.99% (n = 340,000); AID 504766;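 active means inhibition above the mean over all tested compounds plus 3 SD, cut at about 4.2% in these data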;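 further: 0% = DAX1-transfected cells with DMSO and 100% = empty-vector control cells with DMSO; inhibition shows as a rise in luminescence from relieved DAX1 repression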
# hgDAF12 ag = confirmation of H. glycines DAF-12 agonists | shares compounds with hgDAF-12 ag | HEK293 GAL4-hgDAF12 luciferase reporter, agonist mode; percent of butyrate response | activation, % at 6.8 µM | actives 80% (n = 3,300) | AID 743050;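 active means mean activation over triplicate wells above the hit cutoff derived from the earlier primary screen, cut at about 11% in these data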;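 further: 0% = DMSO low control and 100% = 2 mM sodium butyrate high control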
# LXRb DAF12 ctr = activates human LXR-beta, counter-screen for DAF-12 agonists | shares compounds with hgDAF-12 ag | HEK293 Gal4-LXR luciferase reporter, 24 h | activation, % at 6.8 µM | 3,300 tested, under 10 active | AID 743051;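 active means mean activation of the triplicate above a set limit carried over from the primary screen, none filed active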
# Target sequence (P55055 whole entry, looked up, the tested form may be a part): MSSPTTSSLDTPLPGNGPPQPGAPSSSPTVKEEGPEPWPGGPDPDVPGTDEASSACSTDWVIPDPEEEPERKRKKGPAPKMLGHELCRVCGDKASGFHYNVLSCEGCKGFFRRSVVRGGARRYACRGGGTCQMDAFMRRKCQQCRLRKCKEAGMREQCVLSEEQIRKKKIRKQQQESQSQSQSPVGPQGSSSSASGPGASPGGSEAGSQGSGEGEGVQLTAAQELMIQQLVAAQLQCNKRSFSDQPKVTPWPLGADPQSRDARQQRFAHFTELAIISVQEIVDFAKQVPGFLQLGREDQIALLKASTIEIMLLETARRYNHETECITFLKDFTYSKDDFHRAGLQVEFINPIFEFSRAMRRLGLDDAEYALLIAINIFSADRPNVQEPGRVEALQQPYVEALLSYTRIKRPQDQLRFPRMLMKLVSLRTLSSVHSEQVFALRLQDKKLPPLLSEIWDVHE
# * = called active by the depositor; / = no result given. Shown are actives, neighbours in structure and some others; about 4.1% of the full set was active somewhere.
SMILES,hcDAF12 agonist,hgDAF-12 ag,DAX1 inh-1,ssDAF-12 act,DAX1 inh-2,hgDAF12 ag,LXRb DAF12 ctr
Cc1cc(C)n2nc(C(=O)Nc3ccc4c(c3)OCO4)cc2n1,4,15*,4.2*,0,2,15*,1
CC(C)=CCC[C@@]1(C(=O)O)[C@@H]2C/C=C(\C)CC/C=C(\C)CC[C@H]1[C@]1(CC2)CO1,1,-3,0,-1,/,/,/
CN1CCN(c2ccc(NC(=O)c3cccs3)cc2)CC1,4,15*,4.3*,0,5.7*,12*,1
O=C(CN1C(=O)S/C(=C\C=C\c2ccccc2)C1=O)Nc1ccccc1C(=O)O,0,-1,0,-1,-1,/,/
CN(C)C(=O)C1(c2ccccc2)CCN(S(=O)(=O)c2ccccc2)CC1,0,2,0,-1,1,/,/
Cc1cc(C)cc(C(=O)OCCN(C)C2CN(Cc3cn(Cc4ccc([N+](=O)[O-])cc4)nn3)S(=O)(=O)C2)c1 (stereo not drawn),-2,1,-2,-1,/,/,/
C/C(=N\NC(=O)c1cc(C)oc1C)c1ccc2c(c1)OCO2,-3,0,0,-1,0,/,/
COc1cc(-c2cc(NC=O)c3ncc(-c4ccc(C(C)=O)cc4)n3c2)cc(OC)c1OC,-3,-4,-4,-2,/,/,/
COC(=O)[C@]12C[C@H](CC(=O)NCC3CCCCC3)C(=O)N(Cc3ccc4c(c3)OCO4)C1=C[C@H](C(C)(C)C)O[C@@H]2C,0,-2,-1,-1,/,/,/
Cc1ccc(-c2cc(C(=O)Nc3cccnc3)[nH]n2)c(O)c1C,1,14*,1,-1,5.7*,16*,1
O=C(Cn1c(=O)c(=O)n(Cc2ccccc2)c2ccc(Cl)cc21)Nc1cccc(F)c1,-1,26*,0,0,1,0,0
NC(=S)N1OC[C@@H]2COc3ccc4ccccc4c3[C@@H]21,3,21*,-1,-1,1,8,0
O=C(Nc1ccn(Cc2ccccc2)n1)c1ccc2c(c1)OCO2,0,16*,1,-2,2,9,0
Cc1oc(-c2ccc(-c3ccccc3)cc2)nc1CN1CCN(CC(=O)N(C)C)CC1,6.5*,15*,3,0,1,14*,1
NC(=O)C1CCN(c2nc(-c3ccc4c(c3)OCCCO4)cs2)CC1,2,17*,/,0,/,18*,1
Cc1ccc(OCc2nnc(SCC(=O)Nc3ccc(OCc4ccccc4)cc3)n2-c2ccc(Cl)cc2)cc1,-1,-2,1,0,/,/,/
CCOc1ccc(-c2nnc(-c3ccccc3)o2)cc1,6.0*,14*,3,1,1,12*,1
COc1ccccc1CNC(=O)c1ccc(Cl)c(NC2=NC3CS(=O)(=O)CC3S2)c1 (stereo not drawn),4,-1,1,-1,1,/,/
Cc1cc(C)nc(NC(=S)N2CCN(c3ncc(C(F)(F)F)cc3Cl)CC2)c1,-3,-1,/,-2,/,/,/
O=C(Nc1ccc(Br)cn1)c1ccc(Br)s1,6.2*,20*,1,1,1,20*,1
CCCn1c(C)cs/c1=N\C(=S)Nc1ccccc1,1,-1,0,-1,0,/,/
Fc1ccc(-c2nc3ccccc3[nH]2)cc1,3,18*,3,-1,1,12*,1
CC(=NNc1ccc([N+](=O)[O-])cn1)c1ccccc1,1,13*,2,0,1,16*,1
CCCCN1CC(=O)N2[C@H](C[C@@]3(n4ccc5ccccc54)c4ccccc4N(S(=O)(=O)c4ccccc4)[C@@H]23)C1=O,-2,0,-1,-1,/,/,/
O=C(N/N=C/c1ccc(Br)cc1)c1ccc(Br)o1,4,14*,3,0,3,15*,1
COc1ccc(C(C(=O)N(C)C2CCCC2)N(Cc2ccc(F)cc2)C(=O)c2sccc2Cl)cc1OC (stereo not drawn),2,-3,-2,-2,/,/,/
Cc1cc(C)nc(-n2nc(C)c(Sc3ccc(F)cc3)c2N)n1,3,13*,3,0,0,15*,1
Cc1ccc(Nc2ncccc2C(N)=O)cc1,4,14*,3,0,2,13*,1

# Source: PubChem BioAssay
